Structures can show the parent of a compound that is named as a salt.
How the values were obtained:
[1] = tested on: S. cerevisiae SK1 pCDA2-eGFP (USY613), sporulating; experiment: CDA2-GFP sporulation assay sensitivity score (z-score vs DMSO controls); higher = stronger inhibition of sporulation, active = hit call of the paper;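 note: active if sensitivity score above 5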
[2] = tested on: S. cerevisiae NKY1551 his4x/his4B, sporulating; experiment: HIS4 meiotic recombination assay sensitivity score (z-score vs DMSO controls); higher = stronger inhibition of sporulation/recombination, active = hit call of the paper;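 note: active if sensitivity score above 5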
[3] = tested on: S. cerevisiae AD1-9 (efflux-pump deficient), vegetative growth in YPD; experiment: growth sensitivity score (doubling time z-score vs DMSO controls); higher = slower growth, strongly negative scores also mark growth inhibition (complete suppression), active = hit call of the paper
Procedure, shortened: (§1)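 Rich medium in microtiter plates was seeded with Saccharomyces cerevisiae strains BY4741 and AD1-9 at an OD600 of 0.065, and compounds were added as a 1:100 dilution of DMSO stock. A Tecan GENios reader recorded optical density every 15 min for 24 hours, with eight solvent-only wells in each experiment. Average doubling time was the time to reach a set generation point divided by generation number. The growth sensitivity score was the compound mean minus the solvent-only mean, divided by the solvent-only standard deviation.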

[4] = tested on: S. cerevisiae BY4741 (wild-type), vegetative growth in YPD; experiment: as above
Procedure, shortened: as §1

Row | Compound | CDA2-GFP sporulation assay sensitivity score [1] | HIS4 meiotic recombination assay sensitivity score [2] | growth sensitivity score [3] | growth sensitivity score [4]
1 | CNC(=C[N+](=O)[O-])NCCSCc1csc(CN(C)C)n1 [Nizatidine] (stock concentration (mM, diluted 1:100): 10) | -0.14 (inactive) | -0.53 (inactive) | -0.22 (inactive) | -0.09 (inactive)
2 | COc1ccc(CC2c3cc(OC)c(OC)cc3CC[N+]2(C)CCC(=O)OCCCCCOC(=O)CC[N+]2(C)CCc3cc(OC)c(OC)cc3C2Cc2ccc(OC)c(OC)c2)cc1OC (configuration not stated) [Atracurium besylate] (stock concentration (mM, diluted 1:100): 10) | 17.9 (active) | 0.87 (inactive) | -2.52 | -0.31 (inactive)
3 | O=C1[C@H]2CCCC[C@H]2C(=O)N1CCCCN1CCN(c2nsc3ccccc23)CC1 [Perospirone hydrochloride] (stock concentration (mM, diluted 1:100): 9.4) | 2.69 (inactive) | -2.62 (inactive) | 2.19 (active) | 3.13 (active)
4 | CC(C)c1ccc2oc3nc(N)c(C(=O)O)cc3c(=O)c2c1 [Amlexanox] (stock concentration (mM, diluted 1:100): 10) | -0.73 (inactive) | 0.07 (inactive) | 0.42 (inactive) | 1.8 (inactive)
5 | CC(=O)CCCCn1cnc2c1c(=O)n(C)c(=O)n2C [Lomifylline] (stock concentration (mM, diluted 1:100): 10) | -2.21 (inactive) | -1.26 (inactive) | -0.96 (inactive) | 0.79 (inactive)
6 | Cc1cn([C@H]2C=C[C@@H](CO)O2)c(=O)[nH]c1=O [Stavudine] (stock concentration (mM, diluted 1:100): 10) | -1.16 (inactive) | -1.75 (inactive) | 0.68 (inactive) | 0.1 (inactive)
7 | CC(C)C[C@H](NC(=O)[C@@H](O)[C@H](N)Cc1ccccc1)C(=O)O [Bestatin] (stock concentration (mM, diluted 1:100): 10) | -0.06 (inactive) | -1.06 (inactive) | -1.24 (inactive) | -1.14 (inactive)
8 | CCN(CC)CC1CCCCN1CC(=O)N1c2ccccc2C(=O)Nc2cccnc21 (configuration not stated) [Otenzepad] (stock concentration (mM, diluted 1:100): 10) | 0.65 (inactive) | -0.63 (inactive) | -1.89 (inactive) | -2.57
9 | COc1ccc(/C=C/C(=O)Nc2ccccc2C(=O)O)cc1OC [Tranilast] (stock concentration (mM, diluted 1:100): 10) | 0.24 (inactive) | 0.1 (inactive) | -1.78 (inactive) | -0.6 (inactive)
10 | CC1(C)S[C@@H]2[C@H](/N=C/N3CCCCCC3)C(=O)N2[C@H]1C(=O)O [Mecillinam] (stock concentration (mM, diluted 1:100): 10) | 0.59 (inactive) | -0.86 (inactive) | -0.02 (inactive) | 1.05 (inactive)
11 | COc1cc(C(=O)NS(=O)(=O)c2ccccc2C)ccc1Cc1cn(C)c2ccc(NC(=O)OC3CCCC3)cc12 [Zafirlukast] (stock concentration (mM, diluted 1:100): 10) | 0.72 (inactive) | 1 (inactive) | 40.9 (active) | -1.75 (inactive)
12 | CCC(C)(C)N=C(NC#N)Nc1cccnc1 [Tocris-1355] (stock concentration (mM, diluted 1:100): 9.9) | 3.65 (inactive) | -1.39 (inactive) | -1.02 (inactive) | 0.46 (inactive)
13 | O=C(c1ccc(F)cc1)C1CCN(CCn2c(=S)[nH]c3ccccc3c2=O)CC1 [Altanserin] (stock concentration (mM, diluted 1:100): 10) | 2.43 (inactive) | -0.6 (inactive) | -0.28 (inactive) | -0.21 (inactive)
14 | O=C1CC2(CCCC2)CC(=O)N1CCNCC1COc2ccccc2O1 (configuration not stated) (stock concentration (mM, diluted 1:100): 10) | 19.1 (active) | -0.57 (inactive) | 3.73 (active) | 1.45 (inactive)
15 | C[C@@H](c1ncncc1F)[C@](O)(Cn1cncn1)c1ccc(F)cc1F [Voriconazole] (stock concentration (mM, diluted 1:100): 9.9) | -0.46 (inactive) | 0.14 (inactive) | 20.3 (active) | 43.3 (active)
16 | OCCN1C[C@H](O)[C@@H](O)[C@H](O)[C@H]1CO [Miglitol] (stock concentration (mM, diluted 1:100): 10) | 1.46 (inactive) | -0.62 (inactive) | -2.16 | -1.34 (inactive)
17 | COc1cccc2c1C(=O)c1c(O)c3c(c(O)c1C2=O)C[C@@](O)(C(=O)CO)C[C@@H]3O[C@H]1C[C@H](N)[C@@H](O)[C@H](C)O1 [Epirubicin hydrochloride] (stock concentration (mM, diluted 1:100): 9.4) | -0.4 (inactive) | -1.39 (inactive) | 93.9 (active) | 11.8 (active)

Row | Compound | CDA2-GFP sporulation assay sensitivity score [1] | HIS4 meiotic recombination assay sensitivity score [2] | growth sensitivity score [3] | growth sensitivity score [4]
18 | Cc1ccc(O)c([C@H](CCN(C(C)C)C(C)C)c2ccccc2)c1 [Tolterodine tartrate] (stock concentration (mM, diluted 1:100): 6.9) | 1.84 (inactive) | 4.21 (inactive) | 2.36 (active) | 0.36 (inactive)
19 | CC(C)/N=c1\cc2n(-c3ccc(Cl)cc3)c3ccccc3nc-2cc1Nc1ccc(Cl)cc1 [Clofazimine] (stock concentration (mM, diluted 1:100): 10) | 0.66 (inactive) | -1.5 (inactive) | 108 (active) | 61.3 (active)
20 | Nc1ccc2cn[nH]c2c1 [6-Aminoindazole] (stock concentration (mM, diluted 1:100): 10) | 2.67 (inactive) | -0.24 (inactive) | -1.63 (inactive) | -0.64 (inactive)
21 | COc1ccccc1N1CCN(CCCNc2cc(=O)n(C)c(=O)n2C)CC1 [Urapidil hydrochloride] (stock concentration (mM, diluted 1:100): 10) | 1.04 (inactive) | -0.7 (inactive) | -0.84 (inactive) | 0.85 (inactive)
22 | CC#C[C@]1(O)CC[C@H]2[C@@H]3CCC4=CC(=O)CCC4=C3[C@@H](c3ccc(N(C)C)cc3)C[C@@]21C [Mifepristone] (stock concentration (mM, diluted 1:100): 10) | 9.91 (inactive) | 2.99 (inactive) | 172 (active) | -2.51
23 | O=C1CCc2ccc(OCCCCN3CCN(c4cccc(Cl)c4Cl)CC3)cc2N1 [Aripiprazole] (stock concentration (mM, diluted 1:100): 10) | -0.09 (inactive) | -1.42 (inactive) | 18.5 (active) | 117 (active)
24 | CN1C(C(=O)Nc2ccccn2)=C(O)c2ccccc2S1(=O)=O [Piroxicam] (stock concentration (mM, diluted 1:100): 10) | -3.86 (inactive) | 0.11 (inactive) | 0.98 (inactive) | 0.09 (inactive)
25 | COC(=O)C1=C(C)NC(C)=C(C(=O)OCC(C)C)C1c1ccccc1[N+](=O)[O-] (configuration not stated) [Nisoldipine] (stock concentration (mM, diluted 1:100): 10) | -0.05 (inactive) | -2.61 (inactive) | 89.2 (active) | 57 (active)
26 | O=C(CCCN1CC=C(n2c(=O)[nH]c3ccccc32)CC1)c1ccc(F)cc1 [Droperidol] (stock concentration (mM, diluted 1:100): 10) | 3.12 (inactive) | -0.15 (inactive) | -1.57 (inactive) | -0.99 (inactive)
27 | Nc1[nH]c(=O)ncc1F [5-Fluorocytosine] (stock concentration (mM, diluted 1:100): 10.5) | 0.12 (inactive) | -1.29 (inactive) | 36.6 (active) | 54.5 (active)
28 | CCOC(=O)C1=C(C)NC(C)=C(C(=O)OC)C1c1cccc([N+](=O)[O-])c1 (configuration not stated) [Nitrendipine] (stock concentration (mM, diluted 1:100): 10) | 10.3 (active) | 1.41 (inactive) | 23.1 (active) | 1.09 (inactive)
29 | COc1ccc(-c2cc(=O)c3c(OC)c(OC)c(OC)c(OC)c3o2)cc1OC [Nobiletin] (stock concentration (mM, diluted 1:100): 10) | 5.43 (inactive) | 1.02 (inactive) | 3.87 (active) | 4.43 (active)
30 | CCCCCCCCCCC[C@@H](C[C@@H]1OC(=O)[C@H]1CCCCCC)OC(=O)[C@H](CC(C)C)NC=O [Orlistat] (stock concentration (mM, diluted 1:100): 10) | -2.33 (inactive) | -1.52 (inactive) | -0.73 (inactive) | 0.78 (inactive)
31 | CSc1nc2cc(Cl)c(Oc3cccc(Cl)c3Cl)cc2[nH]1 [Triclabendazole] (stock concentration (mM, diluted 1:100): 10) | 0.58 (inactive) | -1.98 (inactive) | 74.8 (active) | 168 (active)
32 | Nc1nc(O)c2ncn(CCC(CO)CO)c2n1 [Penciclovir] (stock concentration (mM, diluted 1:100): 10) | 0.81 (inactive) | -0.35 (inactive) | -0.22 (inactive) | -0.88 (inactive)
33 | CCN1CCCC1CNC(=O)c1cc(S(=O)(=O)CC)c(N)cc1OC (configuration not stated) [Amisulpride] (stock concentration (mM, diluted 1:100): 10) | -0.38 (inactive) | -0.66 (inactive) | -0.73 (inactive) | -0.22 (inactive)
